Active and inactive are the calls of the source. The calls were made as follows: active = hit-call score of the fitted dose curve at least 0.9, where 1 is the maximum; inactive = score below 0.9.
Experiments:
[1] = APR_HepG2_CellCycleArrest_24hr: Apredica 24-hour HepG2 Assay for Cell Cycle Arrest (AID 2282905); conditions: imaging, actives raise or lower the signal;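 also: cell cycle arrest scored as ratio of 2N to 4N nuclear DNA content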
In short: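 Compounds (0.39 to 200 uM, final DMSO 0.5% v/v) are applied to HepG2 cells for 24 hours; cells are then fixed, permeabilized and nuclei labeled with Hoechst 33342. Automated imaging measures DNA content, and activity is fitted in both directions against DMSO.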

[2] = APR_HepG2_NuclearSize_24hr: Apredica 24-hour HepG2 Assay for Nuclear Size (AID 2282907); conditions: high-content imaging, actives raise or lower the signal
In short: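 Nuclear size is measured by fluorescence high-content imaging of Hoechst-labelled HepG2 nuclei after 24 hr of treatment (0.39–200 uM, 0.5% DMSO). Cells are fixed in 3.7% formaldehyde before staining, and DMSO serves as the baseline for bidirectional curve fitting.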

[3] = APR_HepG2_CellLoss_24hr: Apredica 24-hour HepG2 Assay for Cell Loss (AID 2282908); conditions: high-content imaging;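 as to AC50: fit in both directions so a hit may be cell loss or gain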
In short: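 Nuclear count serves as the viability measure: treated cells are fixed, permeabilized and labelled with Hoechst 33342, and six images per well are analysed to identify valid nuclei. Doses span 0.39–200 uM, and activity in either direction is scored against DMSO.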

[4] = APR_HepG2_MicrotubuleCSK_24hr: Apredica 24-hour HepG2 Assay for Microtubule CSK Stabilty (AID 2282909); conditions: HepG2 microtubule cytoskeleton imaging, actives raise or lower the signal
In short: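 Compounds were applied to HepG2 cells for 24 hours across 0.39–200 uM in duplicate, with final DMSO at 0.5% v/v. Fixed, permeabilized cells were labeled for alpha-tubulin and nuclei, and tubulin fluorescence was quantified by imaging, fitted bidirectionally against DMSO.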

[5] = APR_HepG2_MitoticArrest_24hr: Apredica 24-hour HepG2 Assay for Mitotic Arrest (AID 2282910); conditions: high-content imaging, actives raise or lower the signal
In short: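 Treatment lasted 24 hr in the human HepG2 line at 0.39–200 uM, solvent held at 0.5% DMSO. Fixed cells were stained with Hoechst 33342 and anti-phospho-histone H3, imaged at 20x, and analysed by gain- or loss-of-signal fitting against DMSO.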

[6] = APR_HepG2_MitoMembPot_24hr: Apredica 24-hour HepG2 Assay for Mitochondrial Membrane Potential (AID 2282911); conditions: imaging, actives raise or lower the signal
In short: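 HepG2 human liver cells were exposed 24 hr to compounds at 0.39–200 uM (final DMSO 0.5% v/v) in duplicate. MitoTracker Red CMXRos (250 nM, 30 min) was loaded before formaldehyde fixation; fluorescence was imaged by ArrayScan HCS and fitted bidirectionally versus DMSO.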

[7] = APR_HepG2_p53Act_24hr: Apredica 24-hour HepG2 Assay for p53 Activation (AID 2282913); conditions: high-content imaging, actives raise or lower the signal;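 also: p53 protein immunofluorescence averaged per cell in HepG2 with Hoechst nuclei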
In short: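 HepG2 cells exposed 24 hr to compounds at 0.39–200 uM (10 concentrations, duplicate), final DMSO 0.5% v/v. After formaldehyde fixation and Triton permeabilization, p53 was immunolabeled (sheep anti-p53, Cy5 secondary) with Hoechst 33342 nuclear counterstain, then imaged by high-content fluorescence microscopy.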

[8] = APR_HepG2_CellCycleArrest_72hr: Apredica 72-hour HepG2 Assay for Cell Cycle Arrest (AID 2282914); conditions: high-content imaging, actives raise or lower the signal
In short: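 HepG2 cells were exposed to compounds at 0.39–200 uM (0.5% v/v DMSO final, duplicates) for 72 hr, fixed in 3.7% formaldehyde, permeabilized and stained with Hoechst 33342. Nuclear DNA content was quantified by high-content imaging; gain or loss of signal was fitted bidirectionally against DMSO.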

[9] = APR_HepG2_CellLoss_72hr: Apredica 72-hour HepG2 Assay for Cell Loss (AID 2282915); conditions: high-content imaging
In short: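 HepG2 cells were exposed for 72 hr to compounds at 0.39–200 uM (ten concentrations, duplicate) in 0.5% v/v final DMSO. Nuclei were stained with Hoechst 33342 after 3.7% formaldehyde fixation, imaged at 20x, and counted; fits bidirectional versus DMSO.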

[10] = APR_HepG2_MitoMass_24hr: Apredica 24-hour HepG2 Assay for Mitochondrial Mass (AID 2282912); conditions: high-content imaging, actives raise or lower the signal
In short: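 After 24 hr of treatment at 0.39 to 200 uM, HepG2 cells take up 250 nM MitoTracker Red CMXRos for 30 min and are then fixed with 3.7% formaldehyde. Per-well images are quantified, and any change in either direction is scored against solvent.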

Measured: AC50

CC[C@H](C)C(=O)O[C@H]1C[C@@H](C)C=C2C=C[C@H](C)[C@H](CC[C@@H]3C[C@@H](O)CC(=O)O3)[C@H]21
active: [3] 82 µM | [5] 28.9 µM | [6] 48.8 µM | [9] 31.1 µM
not listed: [10]
inactive: all other assays above

CC(C)=CCCC(C)CCO (centres undefined)
active: [8] 0.0388 µM | [9] 0.0391 µM
not listed: [10]
inactive: all other assays above

Cc1ccc(S(=O)(=O)O)cc1C
active: [9] 0.0391 µM
not listed: [2]
inactive: all other assays above

COC(=O)c1ccccc1O
not listed: [10]
inactive: all other assays above

O=C1OC(=O)C2C3C=CC(C3)C12 (centres undefined)
not listed: [10]
inactive: all other assays above

O=C1CCC(N2C(=O)c3ccccc3C2=O)C(=O)N1 (centres undefined)
not listed: [10]
inactive: all other assays above

CC(O)CN(CCN(CC(C)O)CC(C)O)CC(C)O (centres undefined)
not listed: [2]
inactive: all other assays above

Clc1nc(Cl)c(Cl)c(Cl)c1Cl
active: [1] 40 µM | [3] 45 µM | [5] 77.3 µM | [7] 38.6 µM | [8] 20 µM | [9] 72 µM
inactive: [2] | [4] | [6]

CC(C)=CCCC(C)=CC=O
not listed: [10]
inactive: all other assays above

COc1ccc(-n2nc(C(F)F)cc2-c2ccc(S(C)=O)cc2)cc1 (centres undefined)
active: [1] 49.5 µM | [6] 5.03 µM | [9] 72.8 µM
not listed: [2]
inactive: all other assays above

CCOCCOCCOCCO
not listed: [2]
inactive: all other assays above

O=C(CCCCCCCCc1cccnc1)N1CCC(C=C(c2ccccc2)c2ccccc2)CC1
not listed: [2]
inactive: all other assays above

CCC(C)(C)C(=O)O[C@H]1C[C@@H](C)C=C2C=C[C@H](C)[C@H](CC[C@@H]3C[C@@H](O)CC(=O)O3)[C@H]21
inactive: [2] | [4] | [8]
active: [1] 2.85 µM | [3] 123 µM | [5] 2.96 µM | [6] 105 µM | [7] 89.3 µM | [9] 26.8 µM

Cn1c(=O)cc(Oc2ccc(F)cc2F)c2cnc(NCC(C)(C)O)nc21
active: [8] 112 µM
not listed: [2]
inactive: all other assays above

Nc1nc2ncc(CNc3ccc(C(=O)N[C@@H](CCC(=O)O)C(=O)O)cc3)nc2c(=O)[nH]1
not listed: [10]
inactive: all other assays above

C1N2CN3CN1CN(C2)C3
not listed: [10]
inactive: all other assays above

Nc1ccc(Nc2ccccc2)cc1
active: [6] 54 µM | [8] 13.8 µM | [9] 40.1 µM
not listed: [2]
inactive: all other assays above

COc1cccc(-c2ccc(/C=C\CN3CCCCCC3)cc2Cl)c1
inactive: [4] | [6]
active: [1] 87.1 µM | [3] 74.8 µM | [5] 28.5 µM | [10] 23.8 µM | [7] 30.8 µM | [8] 84.2 µM | [9] 28.6 µM

CCCCC(CC)COC(=O)c1ccc(C(=O)OCC(CC)CCCC)cc1 (centres undefined)
active: [8] 32.4 µM
not listed: [2] | [10]
inactive: all other assays above

COC(=O)c1c(Cl)c(Cl)c(C(=O)OC)c(Cl)c1Cl
not listed: [2] | [10]
inactive: all other assays above

C[C@](N)(Cc1ccc(O)c(O)c1)C(=O)O
not listed: [2]
inactive: all other assays above

CC(C)CCCCCCOC(=O)c1ccc(C(=O)OCCCCCCC(C)C)c(C(=O)OCCCCCCC(C)C)c1
not listed: [2] | [10]
inactive: all other assays above

O=C(OC[C@H]1O[C@@H](OC(=O)c2cc(O)c(O)c(OC(=O)c3cc(O)c(O)c(O)c3)c2)[C@H](OC(=O)c2cc(O)c(O)c(OC(=O)c3cc(O)c(O)c(O)c3)c2)[C@@H](OC(=O)c2cc(O)c(O)c(OC(=O)c3cc(O)c(O)c(O)c3)c2)[C@@H]1OC(=O)c1cc(O)c(O)c(OC(=O)c2cc(O)c(O)c(O)c2)c1)c1cc(O)c(O)c(OC(=O)c2cc(O)c(O)c(O)c2)c1
active: [6] 26.4 µM | [10] 23.9 µM | [7] 20.8 µM | [9] 21.4 µM
not listed: [2]
inactive: all other assays above

Reference: PubChem BioAssay (EPA / NIEHS)
